Measured values from PubChem BioAssay (NCATS).
Results filed as inconclusive are left out. Values without a mark were called inactive. The call rests on the fitted dose curve.

Experiment: S16 Schwann cell PMP22 intronic element beta-lactamase assay (AID 624044);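 further: 0% = DMSO and -100% = potassium clavulanate positive control; nearly all actives have a fitted effect of over 15% in size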
Settings: S16 rat Schwann cells, PMP22 element beta-lactamase FRET, 24 h; series mostly up to 38.3 µM; ratio activity, negative = inhibition: at the top concentration
Outline: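 Rat S16 Schwann cells with beta-Lac driven by a PMP22 intronic element, compound-treated 24 h at 37 °C. LiveBLAzer FRET B/G read: 460 nm normalized to potassium clavulanate vs DMSO; 535 nm FRET as viability; concentration-effect curves classified.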

Structure (SMILES) | ratio activity, negative = inhibition
CN1CCC(OC(c2ccccc2)c2ccccc2)CC1 | 6.9% [at 17.1 µM]
O=C(O)C1(C(=O)O)CCC1.[NH2-].[NH2-].[Pt+2] | -9.51%
Nc1nc(N)c(-c2ccccc2)s1 | -1.1%
NC(=O)n1c(O)c(C(=O)c2cccs2)c2cc(Cl)ccc21 | -2.62%
O=C(NCCc1c[nH]c2ccccc12)c1cccnc1 | 3.8%
CCCCc1cc2ccccc2c(OCCN(C)C)n1 | -3.83% [at 17.1 µM]
CC(=O)Nc1ncc([N+](=O)[O-])s1 | -1.26%
Clc1cccc(C(c2ccc3nc[nH]c3c2)n2ccnc2)c1 (stereo not drawn) | -14%
N/C(=N\N=C\c1ccc(Cl)cc1)N/N=C/c1ccc(Cl)cc1 | -0.281%
CCc1oc2ccccc2c1C(=O)c1cc(I)c(O)c(I)c1 | -0.354%
NCc1ccccc1Sc1ccccc1CO | -0.887%
CCOC(=O)[C@H](CCc1ccccc1)N[C@@H](C)C(=O)N1[C@H](C(=O)O)C[C@H]2CCCC[C@@H]21 | -0.708%
CN(CCCN1c2ccccc2CCc2ccccc21)CC(=O)c1ccc(Cl)cc1 | 3.34%
